Screen size: about 310,000 compounds; about 14,000 (4.5%) showed an effect of 50% or more. The effect is printed as a negative number. The entries come from a sample that favours strong results as a whole.
Molecular target: human ether-à-go-go-related gene (hERG) potassium channel (human, UniProt Q12809)
Experiment: primary screen, population patch clamp on CHO cells stably expressing hERG; higher = less effect of the substance
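Also: peak tail current of the secondary pulse compared with the same well before compound.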

Sequence of human ether-à-go-go-related gene (hERG) potassium channel (Q12809 whole entry, looked up): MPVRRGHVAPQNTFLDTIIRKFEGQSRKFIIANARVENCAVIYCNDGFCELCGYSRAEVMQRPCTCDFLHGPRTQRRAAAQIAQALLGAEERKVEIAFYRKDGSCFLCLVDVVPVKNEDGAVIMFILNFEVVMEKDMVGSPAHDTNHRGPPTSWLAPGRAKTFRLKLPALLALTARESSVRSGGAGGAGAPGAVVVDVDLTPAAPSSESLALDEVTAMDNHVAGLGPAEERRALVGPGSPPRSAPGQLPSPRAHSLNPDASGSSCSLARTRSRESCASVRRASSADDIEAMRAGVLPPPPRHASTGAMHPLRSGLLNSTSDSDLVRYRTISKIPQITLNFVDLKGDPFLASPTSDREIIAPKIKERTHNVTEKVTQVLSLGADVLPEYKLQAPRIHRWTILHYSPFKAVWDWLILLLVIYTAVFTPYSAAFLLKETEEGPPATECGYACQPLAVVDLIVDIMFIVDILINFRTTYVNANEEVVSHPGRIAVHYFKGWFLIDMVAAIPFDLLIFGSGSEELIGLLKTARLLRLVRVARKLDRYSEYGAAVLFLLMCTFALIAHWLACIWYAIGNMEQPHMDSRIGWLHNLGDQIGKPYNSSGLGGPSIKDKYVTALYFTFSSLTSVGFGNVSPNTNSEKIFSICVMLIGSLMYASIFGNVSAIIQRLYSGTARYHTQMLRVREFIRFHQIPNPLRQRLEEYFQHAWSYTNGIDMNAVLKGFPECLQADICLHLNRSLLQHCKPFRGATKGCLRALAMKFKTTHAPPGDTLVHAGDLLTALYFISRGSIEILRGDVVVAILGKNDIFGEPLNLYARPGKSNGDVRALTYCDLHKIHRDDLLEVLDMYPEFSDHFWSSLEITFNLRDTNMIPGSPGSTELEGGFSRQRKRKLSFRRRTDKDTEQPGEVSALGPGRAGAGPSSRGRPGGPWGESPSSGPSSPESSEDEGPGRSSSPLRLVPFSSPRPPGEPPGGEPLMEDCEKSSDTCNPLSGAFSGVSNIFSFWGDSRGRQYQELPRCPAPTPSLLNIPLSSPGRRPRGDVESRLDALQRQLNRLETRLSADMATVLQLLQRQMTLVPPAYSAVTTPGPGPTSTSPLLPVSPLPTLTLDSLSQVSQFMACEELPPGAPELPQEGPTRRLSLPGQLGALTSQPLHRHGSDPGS

Structure (SMILES) | hERG current change (%, negative = inhibition) at 10uM [%]
O=C(CSc1nnc(Cc2ccsc2)o1)c1ccccc1 | -16.7
Cc1ccc2nc(-c3cccc(-c4cccc(Cl)c4)c3)c(NCc3ccccc3)n2c1.O=C(O)C(F)(F)F | 16.3
Cc1ccn2c(-c3n[nH]c(=S)n3C)c(C)nc2c1 | 19.6
CCn1nnnc1-c1ccc(OC)c(S(=O)(=O)Nc2ccc(C)c(C)c2)c1 | -2.9
Cc1nc(SCc2nc3ccccc3[nH]2)c2oc3ccccc3c2n1 | 1.04
CCc1nnc(NC(=O)CCC(=O)NC2CCCCCC2)s1 | 3.71
Cc1c(Cl)c([N+](=O)[O-])nn1CC(=O)N1CCCC1 | -4.86
C[C@H](CCC(=O)O)[C@H]1CC[C@H]2[C@@H]3[C@H](O)C[C@@H]4C[C@H](O)CC[C@]4(C)[C@H]3CC[C@]12C | 13.8
COCc1cc(C)nc(SCC(=O)Nc2ccc3c(c2)OCCO3)c1C#N | 13.4
CCCCCCCN1CCN=C1Nc1ccccc1 | -58
COc1ccc(S(=O)(=O)N(C)C)cc1NC(=O)COC(=O)CC1CCCC1 | -72.8
COCCCNc1nnc(Cc2ccccc2)c2ccccc12 | -31.4
COc1ccc2[nH]cc(CCNC(=O)Cc3ccc(Cl)cc3)c2c1 | 2.05
Cc1ccc(C)c(SCC(=O)NNC(=O)c2csc(N3CCOCC3)n2)c1 | -55.1
COc1ccc2cc(C(C)C(=O)N3CCC(C)CC3)ccc2c1 (stereo not drawn) | -71.9
CC(C)C(CC(=O)N1CCCCC1)C1CCOC(C)(C)C1 (stereo not drawn) | -2.24
O=[N+]([O-])c1ccc(Sc2ccc(F)cc2)nc1 | 11.2
COc1ccc(Nc2c3c(nc4ccccc24)CCCC3)cc1OC | -73.2
COc1ccc(C)cc1S(=O)(=O)NCC(c1ccc2c(c1)OCO2)N1CCN(C)CC1 (stereo not drawn) | -68.2
c1ccc(N2CCN(c3ncnc4c3oc3ccccc34)CC2)cc1 | 2.36
CCOC(=O)C1=C(c2ccccc2)NC(N)=NC1c1ccc(OCc2ccc(Cl)cc2)c(OC)c1 (stereo not drawn) | -36.8
Cc1nc(SCC(=O)NC2CCCCC2C)c(C#N)c(C)c1C (stereo not drawn) | -7.03
CCOc1ccc(S(=O)(=O)N2CCC(C(=O)OC(C)C(=O)N3CCOCC3)CC2)cc1 (stereo not drawn) | -25.2
COC(=O)/C(=C\Nc1ccc(Cl)cc1Cl)NC(=O)c1ccc(OC)cc1 | 5.27

Structure (SMILES) | hERG current change (%, negative = inhibition) at 10uM [%]
COc1ccccc1NC(=O)C(C)N(C)CCOc1ccccc1 (stereo not drawn) | 16.5
O=C1CC(c2ccccc2)CC(=O)C1CS(=O)(=O)c1ccccc1 (stereo not drawn) | 18.1
CN(C)CC1CCCCC1OC(=O)/C=C/c1ccc(Cl)cc1Cl.Cl (stereo not drawn) | -32.4
CC(Nc1nc(-c2ccccc2)nc2ccccc12)c1ccccc1 (stereo not drawn) | 3.47
O=C(N/N=C/c1ccccn1)c1ccccc1 | 2.75
Nc1nc2c(c(=O)[nH]1)CN(Cc1ccccc1)CC2 | 7.8
CC(=O)n1cc([C@@H]2C=C(C(=O)N3CCN(Cc4ccccc4)CC3)O[C@H](OCc3ccc(CO)cc3)C2)c2ccccc21 | -10.1
O=C1CCC(C(=O)N(CCO)Cc2ccccc2)CN1CC1CCCCC1 (stereo not drawn) | 11.7
Cc1ccc(-c2nc3c(=O)n(C)c4ccccc4c3o2)cc1 | 22.3
CCC(=O)N1CCN(c2ccccc2NC(=O)c2ccc(-c3cccc([N+](=O)[O-])c3)o2)CC1 | -34.1
Cc1cc(-c2nnc(CCC(=O)NCc3ccc(F)c(F)c3)o2)no1 | 2.95
O=C(Nc1ccc(N2CCOCC2)c(Cl)c1)c1cccc(F)c1 | -21.2
CC(C)Cn1c(CN2CCN(C(=O)c3ccco3)CC2)nc2c1c(=O)n(C)c(=O)n2C | -12.2
CCN1CCCC1CNC(=O)c1cc2c(-c3cccc(OC)c3)nn(C)c2s1 (stereo not drawn) | -46.3
O=C(Nc1cccc(S(=O)(=O)N2CCOCC2)c1)c1ccccc1[N+](=O)[O-] | 0.195
Cc1cccc(N2CC(C(=O)OCc3ccc([N+](=O)[O-])cc3)CC2=O)c1 (stereo not drawn) | -64
CC1CCCCN1CCCNC(=O)c1nn(C)c2c1CS(=O)(=O)c1ccccc1-2 (stereo not drawn) | -8.49
Cc1cc(Cl)cc(C)c1OCCCCCn1ccnc1 | -28.1
COc1cc(-c2nc(C(=O)NC3CCCCC3)cc3c2[nH]c2ccccc23)cc(OC)c1OC | -8.67
CCOC(=O)c1cnc2ccccc2c1NCCO | -34.8
O=C(/C=C/c1ccccc1)OCC(=O)N1CCCC1 | 0.185
COc1ccc(-c2c[n+]3c4n2CCCCC4=C(c2ccccc2)C3)cc1.[Br-] | -75.1
O=S(=O)(Cc1ccccc1Cl)NCc1ccccc1 | 7.02
CN1CCN(c2ccc(NC(=O)c3cc4ccccc4o3)cc2)CC1 | -72.3

Structure (SMILES) | hERG current change (%, negative = inhibition) at 10uM [%]
Cc1onc(-c2ccccc2Cl)c1C(=O)N1CCOC12CCCCC2 | 1.15
COc1cc2[nH]c(=O)n(CCCCCC(=O)N3CC=C(c4ccccc4)CC3)c(=O)c2cc1OC | -20
CC(C)[C@H](NC(=O)N1c2ccccc2NC(=O)[C@@H]1C(C)C)C(=O)N[C@@H](Cc1c[nH]c2ccccc12)C(=O)O | 3.11
O=C(NC1(C(=O)NC2CCCCC2)CCCCC1)c1ccccn1 | 2.56
CCCNC(=O)N1CCN(c2nc(C(C)C)c3c(c2C#N)CC(C)(C)OC3)CC1 | 4.84
Cc1cccc(OCC(=O)N2CCCc3ccccc32)c1 | 8.85
CCOC(=O)C1CCCN(c2nc3ccccc3nc2C(C#N)C(=O)OC(C)COC)C1 (stereo not drawn) | -55.2
CC1=Nc2ccccc2N=C(NC(=O)CSC(=S)N2CCN(C)CC2)C1c1ccccc1 (stereo not drawn) | -24.2
Cc1cc(-n2cccn2)ccc1CN1CCN(C2CCCC2)C(CCO)C1 (stereo not drawn) | -73.5
COc1ccc2nc(C)cc(N3CCN(S(=O)(=O)c4ccccc4F)CC3)c2c1 | -75.9
COc1ccc(C)cc1NC(=O)CN1CCN(c2ccccc2F)CC1 | -10.3
O=C(Cc1ccccc1[N+](=O)[O-])N/N=C/c1cccnc1 | 10
C=CC[n+]1c(/C=C2\C=Cc3cc(C)ccc3N2CC)ccc2ccccc21.[Br-] | -83.5
COC(=O)c1cc([N+](=O)[O-])ccc1N1CCN(Cc2ccccc2)CC1 | -72.2
Clc1ccc(CN2CCN(c3ncccn3)CC2)cc1 | -4.03
CC12CN(C(=S)Nc3ccccc3)CC(C)(CN(C(=S)Nc3ccccc3)C1)C2=O | 10.3
COc1ccc(NC(=O)CSc2ccc3nnc(-c4ccccn4)n3n2)cc1 | -20.9
CCOC(=O)c1c(C)n(C)c2ccc(OC(C)C(=O)OC)cc12 (stereo not drawn) | -10
CCN(Cc1cc2cc(C)ccc2[nH]c1=O)C(=O)c1cccc([N+](=O)[O-])c1 | -37.9
Cc1ccccc1OC(=O)Cn1c(C(F)(F)F)nc2ccccc21 | 3.95
COc1ccc(CCC(=O)NCc2cn3ccsc3n2)cc1 | 13
COc1cc(NC(=O)C/C(C)=N/NC(=O)C(=O)NC2CCCCC2)c(OC)cc1Cl | -91.2
CN(C)Cc1c(O)ccc2occ(C(=O)c3ccccc3)c12 | -52.8
O=C(c1cn(-c2ccccc2)nc1-c1ccccc1)N1CCOCC1 | -4.6

Structure (SMILES) | hERG current change (%, negative = inhibition) at 10uM [%]
Cc1ccc(Cl)cc1NC(=O)CN1CCOCC1 | -0.857
COC(=O)c1ccccc1NC(=O)c1ccc2c(c1)OCCO2 | 1.86
CCn1nc(C)cc1C(=O)N1CCCC(N(C)CCc2ccc(OC)c(OC)c2)C1 (stereo not drawn) | -16.2
O=C(CCC(=O)N1CCCC(Nc2ccccc2)C1)c1ccc(F)cc1 (stereo not drawn) | -8.8
NC(=S)N=Nc1c(O)n(CC(=O)Nc2ccccc2)c2ccccc12 | 16.4
CN(C)CCn1c2c(c(SCC(=O)Nc3ccc4c(c3)OCCO4)nc1=O)CCCC2 | -14.8
CCCNC(=O)NCCc1ccncc1 | 7.09
CCOC(=O)C1CCN(c2c(NCCCN3CCN(Cc4ccccc4)CC3)c(=O)c2=O)CC1 | 3.6
Cc1ccc2c(c1)N(CCC(=O)NCCCN1CCCC1)C(=O)CO2 | 12.7
COc1ccc(Nc2nnc(-c3ccc(C)cc3)c3ccccc23)cc1C(=O)N1CCCCC1 | -33.7
CCCCn1c(SCC(=O)N2CCC(C)CC2)nc2ccsc2c1=O | -70.7
CCN(CC)CCn1c(N)c(S(=O)(=O)c2ccccc2)c2nc3ccccc3nc21 | -49.4
COc1cc(C(c2c(C)[nH][nH]c2=O)c2c(C)[nH][nH]c2=O)ccc1OC(=O)c1cccc([N+](=O)[O-])c1 | 10.4
CCOc1ccc(S(=O)(=O)N2CCCCC2)cc1NC(=O)CSCc1c(C)noc1C | -39.5
Cl.OC(COc1ccc(Cl)cc1Cl)CN1CCc2ccccc2C1 (stereo not drawn) | -58.6
Cc1cc(C)c(C)c(S(=O)(=O)N2CCC(C(=O)Nc3ccccc3N3CCOCC3)CC2)c1C | -8.54
CC(Oc1cccc(Cl)c1)C(=O)Nc1cc(S(=O)(=O)N2CCOCC2)ccc1N1CCCCC1 (stereo not drawn) | 8.44
Cc1ccc(NC(=O)c2sc3nc(C)nc(N4CCN(c5ccccn5)CC4)c3c2C)c(C)c1 | -40.1
N#CCC(=O)Nc1nc(-c2ccc3c(c2)OCCO3)cs1 | 13.1
Cc1cc(N2CCOCC2)n2ncc(-c3ccccc3)c2n1 | -18.5
O=C(Nc1ccccc1N1CCN(C(=O)c2ccc(Cl)cc2)CC1)c1cccc([N+](=O)[O-])c1 | -75

— paper PMC4336329 (PLoS ONE, 2015)
